# Assay outcomes (PubChem BioAssay)
# ELG1 genotox – inducers of genotoxicity in HEK293T ELG1-luciferase cells. HEK293T ELG1-luciferase reporter, luminescence, 16 h. Potency, µM (highest dose often 46 µM), for inactives: at the highest dose activity change, positive = activation, most hits filed as activators. actives 1.3% (n = 330,000); further: % of control where 0% means no effect; nearly all actives have a fitted effect of over 60% in size
#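 Luminescence read-out: rising ELG1-luciferase signal, reflecting elevated ELG1 protein under genetic stress, flags genotoxic compounds. Cells were treated for 16 hr at 37 °C before ONE-Glo detection.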
# NPC1 prom act – activators of NPC1 promoter; Huh7 NPC1 promoter luciferase reporter, 24 h; Potency, µM (highest dose often 9.22 µM), without a hit: at the highest dose activation, most hits filed as activators; actives 2.4% (n = 320,000); AID 485313; further: % of control where 0% means no effect; nearly all actives have a fitted effect of over 60% in size
#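 NPC1 promoter–luciferase Huh7 cells; 24 h compound; luminescence.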
# FLuc counter – firefly luciferase modulation, counter-screen for miR-21 project. P08659. purified FLuc, Km substrates, luminescence inhibition. Potency, µM (doses to about 57.5 µM), for inactives: at the top dose activity change, negative = inhibition, actives largely listed as inhibitors. actives 6.9% (n = 360,000). AID 588342;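 further: plate controls were vehicle for no effect and reference inhibitor for full effect; nearly all actives have a fitted effect of over 55% in size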
# Target sequence (P08659 whole entry, looked up): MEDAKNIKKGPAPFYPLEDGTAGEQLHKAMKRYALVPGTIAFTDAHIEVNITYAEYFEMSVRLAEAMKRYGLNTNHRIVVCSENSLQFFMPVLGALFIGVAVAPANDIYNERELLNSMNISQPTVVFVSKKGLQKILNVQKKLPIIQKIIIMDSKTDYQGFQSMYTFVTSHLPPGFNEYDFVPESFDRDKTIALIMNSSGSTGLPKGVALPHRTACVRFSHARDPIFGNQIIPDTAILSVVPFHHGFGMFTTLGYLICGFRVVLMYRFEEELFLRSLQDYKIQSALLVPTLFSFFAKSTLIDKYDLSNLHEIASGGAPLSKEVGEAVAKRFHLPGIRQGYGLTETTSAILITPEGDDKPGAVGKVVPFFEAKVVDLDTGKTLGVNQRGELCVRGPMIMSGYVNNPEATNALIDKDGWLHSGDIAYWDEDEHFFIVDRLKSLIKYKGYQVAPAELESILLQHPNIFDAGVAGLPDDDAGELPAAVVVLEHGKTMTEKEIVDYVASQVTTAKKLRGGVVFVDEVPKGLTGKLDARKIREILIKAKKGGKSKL
#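 Purified P. pyralis luciferase, 10 nM final, with Km-level 10 uM D-luciferin and 10 uM ATP in 50 mM Tris acetate pH 7.5, 10 mM Mg acetate, 0.01% Tween-20, 0.05% BSA; 6-point qHTS titration about 60 µM downward; luminescence read.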
# ELG1 repair inh – blocks ELG1-dependent DNA repair in HEK293T cells. HEK293T ELG1-luciferase reporter, luminescence, 16 h; DNA damage induced by 5-fluorouridine. Potency, µM (titrated, usually from 46.1 µM), for the others: top-dose activity change, negative = inhibition, usual class: inhibitors. actives 2.3% (n = 330,000). AID 504467; further: on the % scale 0 is the no-effect control and ±100 the full control effect; nearly all actives have a fitted effect of over 55% in size
#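 In this reporter screen, reduction of luminescence relative to DMSO vehicle indicated activity. Compounds and 5-fluorouridine were added together to 2,000 cells per well, incubated for 16 hr at 37 °C, then developed with ONE-Glo.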
# SMN2 splice up – SMN2 splice variant enhancement. HEK293 SMN2-luciferase splicing reporter, luminescence, 30-36 h. Potency, µM (series often up to 46.1 µM), inactives show at the top dose activity change, positive = activation, usual class: activators. actives 2.8% (n = 210,000). AID 1458; further: % of control where 0% means no effect; nearly all actives have a fitted effect of over 55% in size
#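 HEK293 cells carry an SMN2 […]–luciferase reporter in which exon 7 inclusion puts luciferase in frame. Cells were plated 10-12 h before compound addition, then incubated 30-36 h at 37C. ONE-Glo luminescence was read; sodium butyrate at 4.5 mM final served as control.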
# Rab9 promoter act – activates the Rab9 promoter | Potency, µM (series often up to 9.22 µM), without a hit: at the highest dose activation, negative = inhibition, most hits filed as activators | Huh7 Rab9 promoter-luciferase reporter, luminescence, 24 h | actives 2.8% (n = 320,000); further: % of control where 0% means no effect; nearly all actives have a fitted effect of over 60% in size
#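 Cells were plated at 1500 per well in reduced-serum medium with 10% FBS and left 2 h. Compound in DMSO was then added for 24 h at 37 °C. Reporter signal was read by luminescence after 10 min with luciferase detection reagent.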
# Starred values were filed as active, the others as inactive; ? = inconclusive; / = no result given; [ ] = dose if it differs, or a comment. A selection: hits, their analogues and other compounds. The true share with any hit is near 9.2%. The call rests on the fitted dose curve; in most records, active means well fitted curve in the direction sought with a large enough effect; inconclusive means small, poorly fitted or top-dose-only effect, or another doubt; inactive means no such curve, though single readings can be large; an effect the other way counts as inactive or inconclusive. Potency means the concentration at half of the fitted maximal effect.
SMILES,ELG1 genotox,NPC1 prom act,FLuc counter,ELG1 repair inh,SMN2 splice up,Rab9 promoter act
O=C(Nc1cccc(S(=O)(=O)N2CCCCC2)c1)c1ccc2ccccc2n1,2%,-2%,?,-12%,-23%,14%
COCCNc1ccc(-c2nc(-c3ccco3)no2)cc1[N+](=O)[O-],/,/,-15%,/,/,/
O=C(COCc1ccccc1)N[C@@H]1c2ccccc2CC[C@@H]1OCc1ccccc1,-4%,/,/,?,/,/
O=C(O)CN1C(=O)/C(=C/c2ccc(N3CCCCC3)o2)SC1=S,0%,0%,11µM*,-4%,/,10%
O=C(NC1CCCCC1)c1cc(-c2ccc(O)cc2)on1,?,2.5µM*,?,?,/,3.2µM*
Fc1ccc(-c2nnc(NC3=NCCCCC3)o2)cc1,?,?,0.6µM*,?,-21%,0.089µM*
O=C(COC(=O)c1cc(=O)[nH]c2ccccc12)c1cccs1,-2%,-2%,12µM*,3%,/,-7%
COc1cccc(C(=O)Nc2ccc3[nH]ncc3c2)c1,?,2.8µM*,11µM*,?,/,3.5µM*
COc1cc(Cl)c(C)cc1NC(=O)c1cccc(OC)c1OC,18%,?,6.7µM*,0%,?,?
Cc1ccc(C)c(S(=O)(=O)N2CCN(c3nc(-c4cccnc4)nc4ccccc34)CC2)c1,-6%,2%,/,18µM*,/,-4%
Cc1cccc(N2CCN(C(=O)Cn3nc(Cc4cccnc4)c4ccccc4c3=O)CC2)c1C,/,/,-2%,/,-17%,/
Cc1ccc(OCC(=O)NCC(c2ccc(Cl)cc2)N2CCCCC2)cc1 (stereo not drawn),/,/,-9%,/,/,/
CC(=O)c1cc(NC(=O)c2ccc(C)cc2)c(=O)oc1/C=C/N(C)C,3%,-1%,5.4µM*,?,?,21%
COc1ccc(C2=NN(c3ccccc3)C(c3cn(CCC(=O)O)nc3-c3ccccc3)C2)cc1 (stereo not drawn),4%,7%,4.3µM*,?,11%,16%
COC(=O)c1cc(NC(=O)/C=C/c2ccc3c(c2)OCO3)cc(C(=O)OC)c1,4%,-2%,0%,?,?,-2%
CCN(CC)c1ccc(/C=N/NC(=O)c2ccc3nc[nH]c3c2)cc1,6%,3%,19µM*,?,/,0%
O=C(Nc1ccc(F)c(F)c1)c1ccccc1,21µM*,?,?,?,/,?
C(/C=C/c1ccco1)=N/N1CCN(c2ccccc2)CC1,?,1.6µM*,8.5µM*,?,?,3.5µM*
COc1ccc(C(=O)Nc2ccc(-c3nc4cc(C)ccc4o3)c(O)c2)cc1,/,/,-3%,/,1%,/
COc1ccc(Cn2ccc3nc(C)c(C(=O)Nc4cc(OC)c(OC)c(OC)c4)cc3c2=O)cc1,/,/,5%,/,/,/
COc1cccc(Cn2c(=O)n(-c3ccccc3C)c(=O)c3c2c2cc(C)ccc2n3C)c1,/,/,-2%,/,/,/
Cc1ccccc1/C=C/c1nc2ccccc2c(=O)n1CCc1ccccc1,-5%,-1%,-8%,16µM*,-20%,-4%
CCc1nc2ccccc2n1CCCCOc1ccccc1C,/,/,?,/,-28%,/
COc1ccc(-c2cc(C)nc(SCC(=O)c3cccc([N+](=O)[O-])c3)n2)cc1,-2%,-3%,0%,21µM*,-19%,-5%
Cc1ccccc1CS(=O)(=O)Cc1ccc(C(=O)NCCc2ccc(Cl)cc2)o1,/,/,-20%,/,/,/
SMILES,ELG1 genotox,NPC1 prom act,FLuc counter,ELG1 repair inh,SMN2 splice up,Rab9 promoter act
Cc1nc2cc(NC(=O)Nc3ccc(Br)cc3)ccc2o1,?,1.8µM*,2.4µM*,?,11µM*,0.5µM*
Cc1cc(C(=O)Nc2ccc(Br)cc2)cs1,6.5µM*,?,19µM*,?,/,0.63µM*
CC(C)c1ccc(/C=C2\SC(=S)N(CCC(=O)N3CCCCC3CCO)C2=O)cc1 (stereo not drawn),-14%,-24%,3.4µM*,?,/,-31%
CCOc1ccc(NC2=C(OC)C(=O)c3ccccc3C2=O)cc1,0%,15%,17µM*,24%,-26%,3%
CC(=O)Cn1cnc2c(sc3nc(C)cc(C)c32)c1=O,?,27%,15µM*,?,/,24%
COc1ccc2[nH]c(C(=O)N/N=C/c3ccccc3OC)cc2c1,-4%,-18%,19µM*,?,/,0%
CCCCNc1c(-c2ccc(SC(C)CC)c(OC)c2)nc2ccc(C)cn12 (stereo not drawn),-6%,0%,8.5µM*,5%,/,-1%
CC1CCN(C(=O)CSCC(=O)Nc2nc(-c3cccs3)cs2)CC1,10%,13%,?,?,?,16%
O=C(NC1CCCc2ccccc21)c1ccccc1Br (stereo not drawn),-1%,-2%,0%,-5%,-11%,-1%
CSc1ccc(/C=C/C(=O)c2ccc(NC(C)=O)cc2)cc1,0%,13%,3µM*,23%,5%,18%
O=S(=O)(Nc1cccc(-c2ccc(N3CCOCC3)nn2)c1)c1ccc(F)cc1F,/,/,7.6µM*,/,/,/
COC(=O)c1ccc(NC(=O)Nc2ccc(OC)cc2)cc1,0%,8%,-20%,9%,19%,22%
COc1ccccc1C(=O)Oc1ccccc1C(=O)Nc1ccccc1,-1%,15%,?,?,/,26%
Oc1ccc(OCc2ccccc2)cc1,/,/,/,/,4%[20.6 µM],/
Cc1c(NC(=O)/C(C#N)=C/c2ccc(-c3cc(Cl)ccc3Cl)o2)c(=O)n(-c2ccccc2)n1C,-12%,-2%,2%,18µM*,-40%,-12%
CN(C)CCn1c(=S)[nH]c2ccccc2c1=O,5%,14%,0%,2%,11%,1%
Fc1ccc(C2=CC(c3ccc(F)cc3)n3c(nc4ccccc43)N2)cc1 (stereo not drawn),/,/,11µM*,/,/,/
O=C(Nc1ccc2c(c1)OCO2)c1noc2c1CCCC2,0.65µM*,0.79µM*,1.5µM*,?,/,0.63µM*
COc1ccc(C2C(C(N)=O)=C(C)Nc3nc(-c4ccccc4)nn32)cc1OC (stereo not drawn),?,1%,0%,?,10%,8%
COc1ccc(-c2ccc(-c3nc4c(c(=O)[nH]c(=O)n4Cc4ccccc4)n3C)o2)c([N+](=O)[O-])c1,-2%,-9%,-2%,5.8µM*,/,-12%
